Hit rate of the full screen: of about 370,000 compounds, about 2,300 (0.62%) were called active. The list comes from a sample in which actives are over-represented; it also holds similar structures and randomly drawn compounds. A number with no mark means an inactive call.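 The calls were made as follows: active = inhibition above a per-campaign cutoff equal to the mean of compounds falling between control-based bounds plus 3 SD (cut at about 20% in these data); inactive = the rest.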
target: Disintegrin and metalloproteinase domain-containing protein 10 (Homo sapiens) (UniProt O14672); experiment: blockers of ADAM10 peptide cleavage – biochemical, QFRET, HTS, primary screen (AID 720582); details: recombinant ADAM10, EDANS/DABCYL FRET peptide cleavage, 3 h; at 7 µM; stronger effect = higher value;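 also: 0% = DMSO wells while the 100% control is not disclosed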
Sequence (O14672 214-748 limits assumed): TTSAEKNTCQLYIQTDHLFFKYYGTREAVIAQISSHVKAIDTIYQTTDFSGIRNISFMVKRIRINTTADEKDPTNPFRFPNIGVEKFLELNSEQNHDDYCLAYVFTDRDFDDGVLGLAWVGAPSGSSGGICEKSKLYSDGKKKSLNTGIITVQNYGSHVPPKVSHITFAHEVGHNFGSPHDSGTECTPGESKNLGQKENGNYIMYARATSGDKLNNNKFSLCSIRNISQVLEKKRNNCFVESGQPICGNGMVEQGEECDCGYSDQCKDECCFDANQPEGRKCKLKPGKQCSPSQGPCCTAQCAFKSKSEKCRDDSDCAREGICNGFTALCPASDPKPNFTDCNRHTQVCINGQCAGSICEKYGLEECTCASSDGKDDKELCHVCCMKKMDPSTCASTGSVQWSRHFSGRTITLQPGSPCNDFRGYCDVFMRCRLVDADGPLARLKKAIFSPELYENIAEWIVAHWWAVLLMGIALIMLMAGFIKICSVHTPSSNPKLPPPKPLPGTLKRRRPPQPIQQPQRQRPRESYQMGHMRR

| Compound | inhibition |
| --- | --- |
| COC(=O)C1CN(CC(C)C)CCS(=O)(=O)N1Cc1ccc(C)cc1 (stereo unspecified) | -14.6% |
| FC(F)(F)c1cccc(Cn2ccc3ccc(-c4ccc5ccn(Cc6ccccc6)c5c4)cc32)c1 | -38.5% |
| COc1cccc(CNC(=O)CCC2CCCN(Cc3ccc(OC(F)F)cc3)C2)c1 (stereo unspecified) | -2.49% |
| CCCCc1c(-c2ccc(Cl)cc2)ncn1CCc1ccccc1OC | -7.93% |
| CSc1nccc(NC(=O)c2ccc(C(C)(C)C)cc2)n1 | 10.6% |
| Cc1cc(C)cc(NS(=O)(=O)c2ccc(Oc3ncc(C(F)(F)F)cc3Cl)cc2)c1 | 24% (active) |
| CCCOc1ccc(F)cc1-c1cc(C(=O)NCc2ccc(F)cc2)[nH]n1 | 15.3% |
| Cc1cccc(NC(=O)C[C@H]2CC[C@H]3[C@@H](COc4ccc(NC(=O)Nc5ccccc5)cc4C(=O)N3C)O2)c1 | 5.56% |
| O=C(NCCCc1ccccc1)[C@H](Cc1ccccc1)NC1(C(=O)NCCc2c[nH]c3ccccc23)CCC1 | 10.8% |
| COc1ccc(OCC(=O)OCC(=O)Nc2ccc(S(=O)(=O)N3CCCCC3)cc2)cc1 | -5.59% |
| O=C(CSc1nc2ccccc2o1)N/N=C/c1ccccc1C(=O)O | 5.59% |
| COc1cccc(CSc2nnc(-c3cccnc3)n2Cc2ccccc2)c1 | -11.6% |
| COc1ccc(S(=O)(=O)N2CCN(C(C)C(=O)Nc3ccc(C(C)C)cc3)CC2)cc1 (stereo unspecified) | 26.6% (active) |
| CCOc1cc(NC(=O)CCl)c(OCC)cc1NC(C)=O | -2.95% |
| COC(=O)C1NN=C(C(=O)c2ccc(Br)cc2)C1c1cccc(Br)c1 (stereo unspecified) | 20% (active) |
| CCOC(=O)[C@]12CCCC=C1N(CCCOC)C(=O)[C@@H]2CC(=O)N1CCOCC1 | -0.44% |
| Cc1ccc(S(=O)(=O)N(CC(=O)Nc2cccnc2)c2ccc(Br)cc2)cc1 | 20.1% (active) |
| N[C@@H](Cc1ccccc1)C(=O)N1CCC[C@@H]1C(=O)N1CCC2CCN(S(=O)(=O)c3ccccc3)CC21 (stereo partly specified) | -2.11% |
| O=C1C(=O)N(Cc2ccc(-c3ccsc3)cc2)c2ccc(OC(F)(F)F)cc21 | 3.17% |
| COc1cc(C2C(C(=O)c3ccco3)=C(O)C(=O)N2c2cc(C)on2)ccc1OCc1ccccc1 (stereo unspecified) | -2.12% |
| COc1ccc(NC(=O)COC(=O)CNC(=O)C2CCCCC2)cc1 | -0.81% |
| O=[N+]([O-])c1cccc(S(=O)(=O)N2CCCCCC2)c1 | -4.84% |
| O=C(c1ccccc1)c1ccc(-c2ccccc2C(=O)NC2CCCCN(Cc3ccc(Cl)cc3)C2=O)cc1 (stereo unspecified) | 0.76% |
| C=CCOC/C=C/C#CCN(CC=C)Cc1ccc(OC)cc1OC | -0.01% |
| O=C(CC(O)(C(F)(F)F)C(F)(F)F)Nc1ccc(Cl)c(Cl)c1 | 23.7% (active) |
| Cc1cc(C(=O)NN=C/C=C/c2ccco2)n[nH]1 | -13.7% |
